# A selection: hits, their analogues and other compounds. The true share with any hit is near 7.3%.
# Tau FP inhib – tau fibrillization inhibition (FP); Potency, µM (titrated, usually from 57.7 µM), for inactives: at the top dose activity, negative = inhibition, usual class: inhibitors; P10636; K18 P301L tau heparin fibrillization, Alexa594 FP, 6 h; 280,000 tested, 0.39% active; note: nearly all actives have a fitted effect of over 55% in size
# Target sequence (P10636 561-689 P618L limits assumed): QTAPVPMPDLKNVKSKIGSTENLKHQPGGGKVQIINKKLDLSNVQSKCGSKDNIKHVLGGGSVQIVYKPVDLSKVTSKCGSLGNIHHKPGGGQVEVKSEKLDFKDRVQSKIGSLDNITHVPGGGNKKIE
#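 FP of Alexa 594-tau after heparin (20 uM) induction. Substrate: human K18 P301L, 15 uM unlabeled, 0.24 uM labeled. Buffer 100 mM sodium acetate pH 7. 6 hr, 37 C.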
# Tau fluor counter – counter-screen for tau fibril formation inhibitors. 280,000 tested, 0.93% active. AID 1463. tau K18 P301L Alexa594 fluorescence, heparin fibrillization. Potency, µM (doses to about 57.7 µM), for inactives: at the top dose activity change, negative = decrease; note: nearly all actives have a fitted effect of over 55% in size
#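 Human tau K18 P301L (15 uM unlabeled, 0.24 uM Alexa 594-labeled) in 100 mM sodium acetate pH 7 with 20 uM heparin, 6 hr at 37 C. ThT 30 uM added, 1 hr ambient; Alexa 594 FP and total fluorescence read at 555/632 nm.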
# Gal4-VP16 FLuc – counter-screen for ROR gamma inhibitors: Gal4-VP16 reporter; Drosophila S2 Gal4-VP16 UAS-luciferase, luminescence, 20 h; Potency, µM (doses to about 53.6 µM), for the others: at the highest dose activity, negative = inhibition, usual class: inhibitors; 310,000 tested, 3.5% active;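 note: Gal4-VP16 expression switched on by copper sulfate through the metallothionein promoter; nearly all actives have a fitted effect of over 50% in size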
# Tau ThT inhib – blocks human tau fibril formation measured by thioflavin T; AID 1460; P10636; Potency, µM (titrated, usually from 57.4 µM), inactives show at the highest dose activity, negative = inhibition, actives largely listed as inhibitors; recombinant tau K18 P301L (four-repeat tau fragment), heparin-induced fibrillization, ThT fluorescence; 270,000 tested, 2.1% active; note: nearly all actives have a fitted effect of over 55% in size
#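 Tau K18 P301L fragment (15 uM unlabeled plus 0.24 uM Alexa 594-labeled) in 100 mM sodium acetate pH 7 with compound, fibrillization induced by 20 uM heparin for 6 hr at 37 C. Thioflavin T (30 uM) added, fluorescence read after 1 hr (ex 450, em 510 nm).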
# RORg inh – inhibitors of mouse ROR gamma transcriptional activity; P51450; Drosophila S2 Gal4-RORgamma UAS-luciferase reporter, 20 h; Potency, µM (series often up to 53.6 µM), for the others: top-dose activity change, negative = inhibition, hits mostly inhibitors; 310,000 tested, 5.4% active; note: nearly all actives have a fitted effect of over 60% in size
#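 Drosophila S2 cells stably expressing Gal4-DBD/mouse RORγ fusion under metallothionein promoter plus UAS-luciferase; compound 1 h, then 700 uM CuSO4 induction for 20 h at ambient temperature; inhibition read as reduced luminescence.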
# Active calls of the source: *; ? = inconclusive; nt = no result given; [ ] = another dose, or the depositor's remark. Calls come from the whole dose curve; as a rule, active = well fitted curve in the direction sought with a large enough effect; inconclusive = small, poorly fitted or top-dose-only effect, or another doubt; inactive = no such curve, though single readings can be large; an effect the other way counts as inactive or inconclusive. % is set by controls: 0 for no effect and ±100 for the full control effect; potency is the fitted concentration of half-maximal effect.
SMILES,Tau FP inhib,Tau fluor counter,Gal4-VP16 FLuc,Tau ThT inhib,RORg inh
Cc1ccc(/C=N/n2c(-c3cccs3)n[nH]c2=S)cc1,4%,-15%,?,-16%,2µM*
Cc1cccc(-n2c(SCN3C(=O)c4ccccc4C3=O)nc3ccccc3c2=O)c1,?,-17%,-5%,-10%,?
Cc1ccc2sc(C)[n+](CCO)c2c1,-11%,-7%,5%,?,3%
CN(C)c1ccc(CNC(=O)c2ccc3nc(CCc4ccccc4)oc3c2)cc1,6%,-11%,nt,-7%,nt
O=[N+]([O-])c1ccc(-c2cnc(SCc3ccccc3Cl)[nH]2)cc1,-4%,16µM*[quencher],-3%,14µM*,?
CCc1ccc(C(C)NC(=S)NCc2ccc(F)cc2)cc1 (centres undefined),nt,nt,5µM*,nt,2.2µM*
O=c1c(-c2ccc(F)cc2)nc2cnc(N3CCNCC3)nc2n1C1CC1,nt,nt,-5%,nt,-17%
Cc1cc(C)nc(SC2=CS(=O)(=O)c3ccccc32)n1,-4%,-6%,29%,?,-36%
Cc1ccc(CC2CC(=O)N(c3nc4ccccc4n3C)C2=O)cc1 (centres undefined),1%,-7%,?,-11%,13µM*
CCCC(=O)OCc1cnc(C)c2oc(=O)c(C(=O)Nc3ccccc3)cc12,15%,-1%,nt,-7%,nt
CC(=O)Nc1cccc(C(=O)OC(C(=O)c2ccc(C)cc2)c2ccccc2)c1 (centres undefined),14µM*,?,?,13%,?
O=C1NCC(c2ccccc2)C1C(=O)N/N=C\c1ccc(-c2cccc(Cl)c2Cl)o1 (centres undefined),7%,?,-25%,-16%,-16%
Cc1ccc(C(=O)NC(=S)Nc2ccc(CN3CCCCC3)cc2)c(C)c1,-2%,-2%,?,3%,13µM*
CCCCCCC(=O)N(O)C1CC(=O)N(c2ccc(C)cc2)C1=O (centres undefined),15%,1%,?,?,11µM*
COc1ccc(NS(=O)(=O)c2ccc3[nH]c4c(c3c2)CCCC4)cc1Cl,-13%,8.9µM*[quencher],nt,-13%,nt
CCn1c(CN2CCC(C)CC2)nc2cc(NC(=O)c3cccc([N+](=O)[O-])c3)ccc21,15%,?,nt,?,nt
CC(=O)N1CCC2(CC1)C/C(=N\NC(=S)Nc1ccccc1C)c1cc(O)ccc1O2,7%,?,?,?,?
CCNC(=S)N1CCC(Cc2ccccc2)CC1,nt,nt,8%,nt,18%
O=C(NN=C1c2ccccc2-c2ccccc21)c1ccccc1,?,-22%,0%,22µM*,-8%
Cc1ccc(-n2c(=O)c3c(c4cc(C)ccc4n3C)n(CC(=O)N3CCCC3)c2=O)cc1,13%,3%,nt,-1%,nt
CCc1ccc(OCc2ccc(C(=O)O)o2)cc1,nt,nt,?,nt,7.1µM*
COc1ccc(N/C=C2\CCc3ccccc3C2=O)cc1,-15%,28µM*[quencher],?,0.89µM*,8.9µM*
COCCNC(=S)N/N=C(\C)c1cccc([N+](=O)[O-])c1,-7%,-10%,7.1µM*,-11%,3.5µM*
COC(=O)[C@@]1(Cc2ccccc2)[C@H]2c3cc(C(=O)N(C)C)n(Cc4ccccc4)c3C[C@H]2CN1C(=O)c1ccccc1,1%,-8%,-5%,-15%,-8%
COc1ccc(C(=O)N/C(=C\c2cn(C)c3ccccc23)C(=O)NCCCn2ccnc2)cc1,nt,nt,7%,nt,6%
SMILES,Tau FP inhib,Tau fluor counter,Gal4-VP16 FLuc,Tau ThT inhib,RORg inh
O=C(Nc1ccccc1)N1CCC2(CCNCC2)CC1,nt,nt,1%,nt,-23%
CC1=C(C)Cc2c(OC(=O)c3ccccc3)ccc(OC(=O)c3ccccc3)c2C1,-7%,-19%,-3%,-14%,-2%
Cc1ccccc1NS(=O)(=O)c1ccc2[nH]c3c(c2c1)CCCCC3,5%,14µM*[quencher],nt,-11%,nt
COCCNC(=S)N=Nc1c(O)[nH]c2ccc([N+](=O)[O-])cc12,5%,?,-18%,-17%,0.56µM*
O=C(COc1ccc(Cl)cc1)Nc1nnc(-c2ccc3c(c2)CCCC3)o1,1%,0%,?,9%,-75%
O=C(c1ccncc1)N1CCC[C@@]2(CCN(c3ccccc3)C2)C1,nt,nt,24%,nt,28%
Cc1oc2cc([N+](=O)[O-])c(O)c([N+](=O)[O-])c2c1C(=O)c1ccc(Cl)cc1,1%,-24%,-2%,18µM*,13%
